tim10-1 inh: growth inhibitors of tim10-1 mutant yeast, primary screen, luminescence, uHTS. 330,000 tested, 2.2% active. S. cerevisiae tim10-1 ts strain growth, BacTiter-Glo, 24 h. inhibition, % at 20 µM. AID 463190, 2010;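 active = inhibition of at least 40%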;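 also: mutant grown at 25 °C; 0% = DMSO wells with yeast and 100% = wells holding no yeast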
TIM10 inh: growth inhibitors of isogenic TIM10 control yeast, primary screen, counter-screen for tim10-1 yeast inhibitor project, luminescence, uHTS. S. cerevisiae TIM10 strain growth, BacTiter-Glo luminescence, 24 h. inhibition, % at 10 µM. 330,000 tested, 1.4% active. AID 463195, 2010;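 active = inhibition of 40% or more at the single tested concentration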;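 also: wild-type TIM10 isogenic control strain grown at permissive 25 °C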
NALP1 inh: NALP1 inflammasome inhibitors in reconstituted yeast, colorimetric, S. cerevisiae, triplicate retest; S. cerevisiae NALP1/ASC/caspase-1 growth, X-gal OD620, 72 h; inhibition, % at 10 µM; 280,000 tested, 0.61% active; AID 2071, 2009; in the data active = inhibition mostly above about 24%, no sharp cut-off; inactive = mostly below about 32%
tim23-1 inh: growth inhibitors of tim23-1 mutant yeast, primary screen, luminescence, uHTS. AID 463212, 2010. inhibition, % at 20 µM. S. cerevisiae tim23-1 growth, BacTiter-Glo luminescence, 24 h. 330,000 tested, 1.3% active;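 active = growth inhibition of the mutant yeast at or above 50%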;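 also: temperature-sensitive mutant grown at 25 °C; plate controls were DMSO-treated mutant yeast for no effect and medium wells lacking yeast for full effect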
NLRP3 yeast inh: NALP3 inflammasome inhibitors in reconstituted yeast, primary screen, luminescence, uHTS; 330,000 tested, 0.39% active; inhibition, % at 10 µM; Yeast reconstituted NLRP3/ASC/caspase-1, beta-gal luminescence, 24 h;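 active = inhibition of 50% or more; inactive = inhibition below 50%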;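 also: plate controls were induced DMSO wells for no effect and uninduced yeast grown without galactose for full effect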
tim23-1 conf: tim23-1 mutant yeast growth inhibitors, confirmation, luminescence, single concentration. shares compounds with tim23-1 inh. S. cerevisiae tim23-1 growth, BacTiter-Glo luminescence, 24 h. inhibition, % at 20 µM. 4,400 tested, 83% active. AID 463218, 2010;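 active = inhibition above about 39% in either of two replicate wells at 20 µM, limit read from the data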;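 also: temperature-sensitive tim23-1 mutant grown at 25 °C; 0% = DMSO wells with yeast and 100% = medium wells without yeast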
* = called active by the depositor; . = no result given. This is a sample that favours compounds with a hit; in the whole collection about 4.1% have one here.

SMILES | tim10-1 inh | TIM10 inh | NALP1 inh | tim23-1 inh | NLRP3 yeast inh | tim23-1 conf
CCOc1ccc(N2C(=O)CC(Sc3nc4ccc(OCC)cc4s3)C2=O)cc1 (stereo unspecified) | -5 | -7 | . | -20 | 19 | .
O=C(Nc1ccc(C(F)(F)F)cc1)N1CCN(c2ccnc3cc(Cl)ccc23)CC1 | 16 | 24 | . | 51* | 19 | 46*
Cc1ccc(CC(=O)O/N=C(\N)c2ccccn2)cc1 | 38 | 24 | 3 | 21 | 19 | .
O=C1c2ccccc2NC(c2ccc(O)cc2)N1c1ccccc1 (stereo unspecified) | 10 | -5 | 0 | 10 | 1 | .
O=C(c1ccccc1NS(=O)(=O)c1ccc([N+](=O)[O-])cc1[N+](=O)[O-])N1O[C@@H]2C=C[C@H]1C2 | 28 | 4 | . | 53* | . | 38
Cc1ccc(/C=C(\NC(=O)c2ccc(C)cc2)c2nc(=S)[nH][nH]2)cc1 | 21 | 28 | 8 | 53* | 5 | 36
COc1cc2c(cc1OC)CN(C(=O)CN1CCN(S(=O)(=O)c3ccccc3)CC1)CC2 | 5 | -1 | -13 | 2 | 5 | .
CC(C)c1ccccc1OCC(=O)Nc1ccccc1C(=O)N1CCOCC1 | 18 | 1 | 5 | 22 | 17 | .
CCOc1cccc(CNCc2ccc(C(=O)O)cc2)c1 | -10 | -14 | -11 | 89* | 8 | 18
Cc1ccc2nc(-c3cccc(N)c3)oc2c1 | -8 | 6 | 7 | 6 | 11 | .
O=C(NC(=S)Nc1ccc(F)c(Cl)c1)C1CC1 | 29 | 7 | -1 | 54* | 27 | 33
O=C1CC(c2cccc(Br)c2)c2cc3c(cc2N1)CCC3 (stereo unspecified) | 38 | 8 | 20 | 58* | 16 | 52*
Cc1nc(-c2ccc(NC(=O)c3ccc(Br)o3)cc2)cs1 | 5 | 9 | 28 | 62* | 38 | 56*
N#C/C(=C/c1ccc(N2CCOCC2)o1)c1nc2ccccc2[nH]1 | 18 | 34 | -3 | 57* | 10 | 66*
Cc1ccc(Nc2nc3ccccc3c(=O)s2)cc1C | 14 | 29 | -8 | 17 | 22 | .
COc1cc(C(=O)Nc2ccc(C)cc2)c(-n2cnnn2)cc1OC | 13 | 8 | 0 | 0 | 9 | .
CC(Oc1ccc(Cl)cc1Cl)C(=O)Nc1ccc(N2CCN(C)CC2)cc1 (stereo unspecified) | 12 | 9 | 16 | 18 | 23 | .
